Compound activity as filed in PubChem BioAssay.
Ecoli rRNA inh: reduced GFP signal of wild-type E. coli, primary screen, bacterial rRNA inhibitor project, GFP/RFP fluorescence, OD600, single point; E. coli WT GFP vs humanized-ribosome RFP mutants, 24 h; active compounds read low; DMSO median 0, no signal -100; GFP signal change (wild-type ribosome), % (test concentration not listed); 1.6% of 350,000 active;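 active = significant combined selectivity score with lowered wild-type GFP, culture density cut under 30%, mutant RFP and density less affected; inactive = any of these conditions unmet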
LGR2 antag: inhibitors of bursicon-induced LGR2 CRE-luciferase signal, primary screen, cell-based, HEK293, CRE-luciferase reporter, bursicon stimulation | Drosophila bursicon receptor LGR2 (rickets) | bursicon-stimulated, 4 h | inhibition, % at 9.99 µM | 0.35% of 380,000 active;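 active = drop in luminescence signal, shown as inhibition above about 50% in the replicate tests, limit read from the data, passing the limit was not always enough; inconclusive = probably only some replicates passing the limit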;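 also: agonist challenge used bursicon conditioned medium at about half maximal strength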
EWS-Fli block: EWS/Fli-driven NR0B1 reporter inhibitors, primary screen, A673 cells, NR0B1 luciferase, luminescence, MLPCN library | inhibition, % at 12.6 µM | viability-normalised | 0.67% of 350,000 active;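 active = mean inhibition of at least 50% after viability correction, with every replicate also passing that limit; inconclusive = mean reaches 50% but only one of two replicates passes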;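 also: firefly luciferase signal divided by Alamar Blue viability fluorescence both relative to DMSO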
PGC1a acetyl inh: inhibitors of PGC1a acetylation signal, primary screen, cell-based, U2OS, AlphaScreen, inhibitor mode. AlphaScreen anti-acetyl-lysine; with virally co-expressed GCN5 acetyltransferase. inhibition, % at 15.6 µM. 0.17% of 350,000 active. AID 651687, 2012;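 active = every replicate shows inhibition of at least 40%; inconclusive = mean inhibition at least 40% but some replicate below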;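 also: 0% = neutral control wells and 100% = positive control wells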
PAX8 inh HTS: inhibitors of PAX8-driven TPO luciferase reporter, primary screen, RMG-I cells, single concentration. SteadyGlo, 24 h. 1.2% of 360,000 active. AID 652154, 2013. inhibition, % at 12.6 µM;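 active = mean replicate inhibition at least 60% with every replicate also reaching 60%; inconclusive = only one of the two criteria is met; inactive = mean below 60% and not all replicates reaching 60%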;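 also: luciferase light reporting Pax8 driven TPO promoter activity; plate controls were median of neutral control wells for no effect and mitoxantrone controls for full effect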
SIRT5 inh: SIRT5 desuccinylase inhibitors, primary screen, biochemical, fluorescence imaging, single point, set 5 | NAD-dependent protein deacylase sirtuin-5, mitochondrial (Homo sapiens), Q9NXA8 | Purified SirT5, succinyl-peptide AMC, trypsin-coupled fluorescence | inhibition, % at 15 µM | 1.1% of 330,000 active | AID 652115, 2013; in the data active = inhibition above about 15%; inconclusive = no clear call, values can overlap the other calls
Target sequence (Q9NXA8 whole entry, looked up): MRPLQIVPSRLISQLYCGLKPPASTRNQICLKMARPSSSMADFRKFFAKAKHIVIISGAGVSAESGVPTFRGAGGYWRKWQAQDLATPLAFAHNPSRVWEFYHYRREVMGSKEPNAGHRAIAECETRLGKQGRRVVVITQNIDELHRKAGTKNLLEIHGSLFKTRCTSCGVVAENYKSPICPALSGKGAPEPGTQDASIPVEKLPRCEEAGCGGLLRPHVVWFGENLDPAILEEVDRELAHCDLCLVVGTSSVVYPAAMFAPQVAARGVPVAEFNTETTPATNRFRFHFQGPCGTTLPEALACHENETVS
An asterisk follows results filed as active; ? = inconclusive; . = no result shown. An excerpt weighted towards active compounds, which were near 3.4% of everything screened.

SMILES	Ecoli rRNA inh	LGR2 antag	EWS-Fli block	PGC1a acetyl inh	PAX8 inh HTS	SIRT5 inh
CC(=O)Oc1ccc2c(=O)c(-c3ccccc3)coc2c1	-24.4*	-33.5	-62.3	1.5	-172.2	-2.8
Cc1noc(C)c1NC(=O)Nc1ccc2c(c1)C(=O)N([C@@H](C)CO)C[C@H](C)[C@@H](CN(C)C(=O)Nc1c(C)noc1C)O2	2.0	-5.8	-14.7	-5.1	-20.1	-3.6
COc1ccc(NC(=O)N(C)C[C@H]2OCCCC[C@@H](C)Oc3ccc(NC(=O)Nc4ccc(C(F)(F)F)cc4)cc3C(=O)N([C@@H](C)CO)C[C@@H]2C)cc1	4.1	9.7	6.9	25.5	77.4*	2.3
C[C@@H]1CN([C@@H](C)CO)C(=O)c2cc(NS(=O)(=O)c3ccc(Cl)cc3)ccc2O[C@@H]1CN(C)Cc1ccc(Cl)c(Cl)c1	-0.3	4.4	15.1	1.6	5.5	8.1
CC12CC3CC(C)(C1)CC(C(=O)NNC(=O)c1ccncc1)(C3)C2	-11.7	-6.0	-7.5	6.2	39.3	-2.1
CCOC(=O)N1CCN(Cc2ccccc2Cl)CC1	.	.	.	10.9	.	.
CC(=O)N(C1=C(Cl)C(=O)c2ccccc2C1=O)C1CCCCC1	-19.9	8.2	54.9*	30.8	99.5*	3.1
CCN(CC)CCCNc1ccc(-c2nnc(-c3ccc(OCC(C)C)cc3)o2)cn1	-2.3	10.9	61.0*	-29.8	41.6	-31.1
CCC(=O)N1CC2(CCN(S(C)(=O)=O)CC2)c2c(n(C)c3cc(OC)ccc23)[C@H]1CO	-0.8	-2.4	2.2	1.5	.	.
CCCN(C)C[C@@H]1OCCCC[C@H](C)Oc2ccc(N(C)C)cc2C(=O)N([C@H](C)CO)C[C@@H]1C	-1.5	-4.7	-1.6	-10.9	9.6	4.6
O=C(O)CC1(CC(=O)NCc2ccncc2)CCCCC1	16.0	.	9.1	25.3	2.7	-5.0
Cc1noc(C)c1NC(=O)Nc1ccc2c(c1)C(=O)N([C@H](C)CO)C[C@@H](C)[C@@H](CN(C)Cc1ccc(C(=O)Nc3ccccc3N)cc1)O2	0.3	-19.8	-16.0	5.9	-17.3	19.0*
COc1ccc(-c2ccc([C@H]3[C@H](CO)N4C(=O)CN(C(=O)NC(C)C)C[C@@H]34)cc2)cc1	-1.9	2.3	14.4	-12.9	5.4	-0.9
CN(C)c1ccc(C=c2c3ccccc3n3c2cc(-c2ccccc2)[n+]3C)cc1	-49.4	91.1*	-10.1	.	95.0*	.
COc1ccc2c3c(n(C)c2c1)[C@H](CO)N(C(=O)C1CCC1)CC31CCN(Cc2cccc(F)c2)CC1	0.8	3.5	32.9	.	60.4*	1.2
Oc1cccc(C=NN=C2c3ccccc3-c3ccccc32)c1	-33.9*	-47.0	-3.3	.	.	7.7
O=C(NCCc1ccccc1)c1ccc2c(c1)S(=O)(=O)c1ccccc1C2=O	-23.0*	-6.5	20.5	-12.3	-18.1	.
COc1ccc2c3c([nH]c2c1)[C@@H](CO)N(C(=O)c1ccncc1)CC31CCN(C(=O)Nc2cccc(F)c2)CC1	-4.4	20.6	-11.2	.	.	2.2
Cc1cccn2c(=O)c3cc(C(=O)NCCN4CCOCC4)c(=N)n(CCN4CCOCC4)c3nc12	5.0	0.2	-1.8	.	-13.4	-8.2
Cc1cc(C)cc(NC(=O)c2cccc3c2C(=O)N(C2CCCCC2)C3)c1	.	.	.	17.8	.	.
C[C@H](CO)N1C[C@H](C)[C@@H](CN(C)CC2CC2)Oc2cc(-c3cccc(C#N)c3)ccc2S1(=O)=O	-0.1	2.7	5.9	-7.5	-11.3	16.0*
O=C(NC[C@H]1N[C@H](CO)[C@@H]1c1ccc(-c2cncnc2)cc1)C1CCC1	-0.8	.	.	.	.	.
CC1(CCc2ccccc2)NC(=O)N(CC(=O)N2CCc3ccccc32)C1=O (stereo not drawn)	.	-1.5	2.6	2.4	8.4	.
O=C(CSc1nc2ccccc2[nH]1)Nc1ccc(N2CCOCC2)cc1	0.5	-19.9	.	.	-6.1	-2.6
CCCCNC(=S)N1CCN(c2ccc(C(C)=O)cc2)CC1	-21.7*	-8.4	2.1	.	-3.9	-6.4
SMILES	Ecoli rRNA inh	LGR2 antag	EWS-Fli block	PGC1a acetyl inh	PAX8 inh HTS	SIRT5 inh
O=C(CN1C(=O)NC2(CCCC2)C1=O)N1CCN(c2ccccc2O)CC1	-1.7	-0.9	-9.0	.	8.1	17.8*
C[C@@H](NC(=O)C[C@H]1CC[C@@H]2[C@H](COC[C@@H](O)CN2Cc2cc(F)ccc2F)O1)c1ccccc1	1.2	-0.3	-4.2	-6.4	13.5	-2.1
CC(C)Oc1ccc(C(=O)Nc2nnc(SCC(=O)N3CCOCC3)s2)cc1	.	74.1*	59.7*	2.4	70.4*	.
C[C@@H]1CCCCO[C@@H](CN(C)CC2CCCCC2)[C@H](C)CN([C@H](C)CO)C(=O)c2cc(NC(=O)Nc3ccccc3)ccc2O1	5.0	3.5	23.9	-18.3	86.4*	0.2
NC(=O)NCC#Cc1ccc2c(c1)[C@]1(C(=O)N2)[C@H](c2ccccc2OCCO)N2[C@H](c3ccccc3)[C@H](c3ccccc3)OC(=O)[C@H]2[C@@H]1C(=O)N1CCN(c2ncccn2)CC1	.	.	-1.9	.	-4.4	21.4*
Fc1cccc(F)c1-c1nc(-c2ccncc2)no1	5.2	-79.1	-71.1	.	-131.1	20.1*
S=C(Nc1cc(Cl)cc(Cl)c1)N1CCN(c2ccccn2)CC1	-1.0	20.5	.	.	5.3	-1.1
O=C(NCCc1cnc[nH]1)c1ccc(-c2ccccc2)cc1	-8.0	-19.8	-29.9	.	-33.8	17.1*
COc1ccc(-c2nnc(SCCC(=O)O)n2C)cc1OC	.	1.2	.	8.9	.	.
CCC(=O)N1CC[C@@H]2[C@H](CO)Nc3ccc(C#Cc4ccc(OC)cc4)cc3[C@@H]21	-2.2	2.2	-3.8	7.2	-29.1	16.8*
O=C(c1cccs1)c1ccc(-c2cccs2)s1	.	61.8*	.	-35.0	.	.
Cc1cccc(C(=O)Nc2cccc(C(=O)Nc3cc(C)ccn3)c2)c1	.	.	.	7.6	.	.
CO[C@H]1CN(C)C(=O)c2cc(NC(=O)c3cnccn3)ccc2OC[C@@H](C)N(C)C[C@H]1C	-1.1	-1.6	-2.1	-3.1	.	1.0
Cc1ccc(S(=O)(=O)N(C)C[C@H]2Oc3c(NC(=O)Nc4ccc5c(c4)OCO5)cccc3C(=O)N([C@@H](C)CO)C[C@H]2C)cc1	-9.0	13.3	7.6	1.0	8.4	15.5*
CN1C(=O)c2cc(NC(=O)c3ccc(F)c(F)c3)ccc2OC[C@H]2O[C@@H](CC(=O)O)CC[C@H]21	-3.8	12.6	4.6	-4.7	-4.0	.
CON(C)C(=O)CC(CN(Cc1ccccc1)C(=O)OC(C)(C)C)c1ccc(Cl)cc1 (stereo not drawn)	-1.0	8.8	8.5	.	9.3	-4.2
C[C@@H]1CCCCO[C@H](CN(C)Cc2ccc(C(F)(F)F)cc2)[C@@H](C)CN([C@@H](C)CO)C(=O)c2cc(NC(=O)c3ccccc3)ccc2O1	-4.0	-3.8	15.8	3.2	90.8*	-0.7
C[C@@H]1CN([C@H](C)CO)C(=O)Cc2cc(NC(=O)C3CC3)ccc2O[C@@H]1CN(C)Cc1ccccc1	-2.6	-1.1	-11.1	.	3.6	98.6*
